# Source: the supplement of paper PMC11219838
# Tested on: Caenorhabditis elegans L1 (N2)
# Experiment: survival and reproduction score of C. elegans L1 (0: 0-10 living worms, 1: 11-20, 2: 21-50, 3: >50, 4: overgrown) (score 0-4); higher = more worms, less nematicidal, active = 1 or less; extreme values may be limits of the assay
# Conditions: 60 µM; 6 days; temperature: 20 °C
# Method in brief: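 After compound was pinned to 60 µM final (0.6% v/v DMSO) into wells with roughly 20 synchronized C. elegans N2 L1s and E. coli HB101 in liquid NGM, the sealed 96-well plates were shaken at 200 rpm for 6 days at 20 °C. Under a dissection microscope, survival and reproduction were graded ordinally by living worms per well. A grade of 0 stood for 0–10 worms and 4 for overgrown, starved wells; two biological replicates were averaged.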
row,Compound,survival and reproduction score
1,Cc1cccc(-c2noc(COc3ccccc3Cl)n2)c1,4 (inactive)
2,O=C(CSc1nnc(-c2ccccc2)o1)NCc1ccccc1,4 (inactive)
3,Cc1ccc(OCc2nc(-c3ccc(F)cc3)no2)cc1C,4 (inactive)
4,CCOc1cc(-c2noc(-c3ccncc3)n2)ccc1OC,4 (inactive)
5,Cc1ccc(-c2noc(COc3ccc(Cl)cc3C)n2)cc1,2 (inactive)
6,Cc1cccc(-c2noc(-c3ccc(C)c(Cl)c3)n2)c1,4 (inactive)
7,CC(C)Oc1ccc(-c2nc(-c3ccccn3)no2)cc1,0 (active)
8,CC(C)(C)NC(=O)c1ccccc1-c1nc(-c2ccccc2)no1,4 (inactive)
9,COc1ccc(-c2noc(-c3ccc(Cl)cc3)n2)cc1,3 (inactive)
10,COc1ccc(-c2noc(-c3ccccc3C(=O)Nc3ccc(NC(C)=O)cc3)n2)cc1,4 (inactive)
11,Clc1ccc(-c2noc(-c3cccnc3)n2)cc1,0 (active)
12,COc1cccc(OCc2nc(-c3cccc(C)c3)no2)c1,4 (inactive)
13,COc1ccccc1OCc1nc(-c2cccc(Br)c2)no1,4 (inactive)
14,Cc1ccc(OCc2nc(-c3ccccn3)no2)cc1C,4 (inactive)
15,Cc1ccc(NC(=O)CSc2nnc(-c3ccccc3)o2)cc1F,4 (inactive)
16,COc1ccc(CCC(=O)Nc2ccc(-c3noc(-c4ccc(F)cc4)n3)cc2)cc1,4 (inactive)
17,COc1ccc(Cl)cc1NC(=O)CSc1nnc(-c2ccncc2)o1,4 (inactive)
18,COc1ccc(-c2noc(COc3ccc(Br)cc3)n2)cc1,2 (inactive)
19,Cc1ccc(OCc2nc(-c3ccccc3)no2)c(Br)c1,4 (inactive)
